# Source: PubChem BioAssay (Tox21)
# Where “and” joins values, the source holds several entries; their conditions need not be identical. Equal values may be shown once. Records with an inconclusive call do not appear. Where a call stands in place of a potency, no number is given. Calls of active or inactive are those of the source. Unless noted, calls come from the whole dose curve; as a rule, active = well fitted curve in the direction sought with a large enough effect in the repeat runs; inconclusive = weak or mixed curves; inactive = no such curve, though single readings can be large; an effect the other way counts as inactive or inconclusive.
# Experiments:
# [1] = qHTS assay to test for compound auto fluorescence at 535 nm (green) in HEK293 cells (AID 720680)
# [2] = qHTS assay to test for compound auto fluorescence at 460 nm (blue) in HEK293 cell free culture (AID 720681)
# How it was run: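 Compounds were added to cell-free DMEM with 10% FBS and fluorescence read directly. The blue channel used 405 nm excitation and 460 nm emission, with triamterene as the reference fluorophore.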
# [3] = qHTS assay to test for compound auto fluorescence at 535 nm (green) in HEK293 cell free culture (AID 720682)
# How it was run: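 Compounds were pin-transferred into cell-free DMEM with 10% FBS, and green fluorescence was read at excitation 485 nm and emission 535 nm. Intensities were expressed as fluorescein-equivalent values.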
# [4] = qHTS assay to test for compound auto fluorescence at 590 nm (red) in HEK293 cell free culture (AID 720683)
# How it was run: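 Cell-free wells of DMEM with 10% FBS received compound, and intrinsic fluorescence was read at excitation/emission 540/590 nm. Values expressed as equivalence to Rose Bengal sodium.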
# [5] = qHTS assay to test for compound auto fluorescence at 590 nm (red) in HepG2 cell free culture (AID 720684)
# How it was run: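 Compounds are added to culture medium (MEM, 10% FBS) lacking cells, then fluorescence is read at excitation 540 nm, emission 590 nm, with Rose Bengal sodium as the equivalency standard.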
# [6] = qHTS assay to test for compound auto fluorescence at 460 nm (blue) in HepG2 cell free culture (AID 720685)
# How it was run: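 Compound (23 nL) or DMSO pinned into cell-free MEM with 10% FBS; blue fluorescence read at 405/460 nm excitation/emission, expressed as auto-fluorescence equivalency to triamterene.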
# [7] = qHTS assay to test for compound auto fluorescence at 535 nm (green) in HepG2 cell free culture (AID 720686)
# [8] = qHTS assay to test for compound auto fluorescence at 460 nm (blue) in HepG2 cells (AID 720687)
# How it was run: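 HepG2 cells in MEM with 10% FBS, attached overnight at 37 C, were exposed to compound or DMSO for 1 hr at 37 C, 5% CO2. Blue fluorescence was read at 405/460 nm, with triamterene as reference fluorophore.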
# [9] = qHTS assay to identify small molecule antagonists of the glucocorticoid receptor (GR) signaling pathway - cell viability counter screen (AID 720693); note: nearly all actives have a fitted effect of over 55% in size
# [10] = qHTS assay for identifying genotoxic compounds that show differential cytotoxicity against isogenic chicken DT40 cell lines with known DNA damage response pathways - wild type cell line (AID 743012); note: nearly all actives have a fitted effect of over 60% in size; note: potency is the fitted concentration of half-maximal effect
# How it was run: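 Wild-type DT40 cells (300/well) exposed to compounds for 40 hours at 37 C/5% CO2. Viability read by CellTiter-Glo luminescence after 30 min at room temperature.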
# [11] = qHTS assay for identifying genotoxic compounds that show differential cytotoxicity against isogenic chicken DT40 cell lines with known DNA damage response pathways - Rev3 mutant cell line (AID 743014); note: nearly all actives have a fitted effect of over 55% in size; note: potency is the fitted concentration of half-maximal effect
# [12] = qHTS assay for identifying genotoxic compounds that show differential cytotoxicity against isogenic chicken DT40 cell lines with known DNA damage response pathways - Rad54/Ku70 mutant cell line (AID 743015); note: nearly all actives have a fitted effect of over 60% in size; note: potency is the fitted concentration of half-maximal effect
# [13] = qHTS assay to identify small molecule antagonists of the androgen receptor (AR) signaling pathway - cell viability counter screen (AID 743033; note: nearly all actives have a fitted effect of over 45% in size; note: potency is the fitted concentration of half-maximal effect)
# [14] = qHTS assay to identify small molecule antagonists of the androgen receptor (AR) signaling pathway using the MDA cell line - cell viability counter screen (AID 743041; note: nearly all actives have a fitted effect of over 45% in size)
# How it was run: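 Same-well cytotoxicity was assessed by CellTiter-Fluor in MDA-kb2 AR-luc cells after 16 h of compound treatment under R1881 agonism.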
# [15] = target: Glucocorticoid receptor (Homo sapiens) (UniProt P04150); experiment: qHTS assay to identify small molecule agonists of the glucocorticoid receptor (GR) signaling pathway (AID 720691; active = well fitted activation curve with a large enough effect in the signal ratio in the repeat runs, not every such curve was filed as active; the % refers to the signal ratio)
# How it was run: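 GR-bla HeLa cells carrying a GRE-driven beta-lactamase reporter, exposed to compounds for 18 h at 37 C. Reporter activation read as fluorescence after 2 h with LiveBLAzer B/G FRET substrate at room temperature.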
# [16] = target: Glucocorticoid receptor (Homo sapiens) (UniProt P04150); experiment: qHTS assay to identify small molecule antagonists of the glucocorticoid receptor (GR) signaling pathway (AID 720692; active = well fitted inhibition curve with a large enough effect in the signal ratio in the repeat runs, not every such curve was filed as active; the % refers to the signal ratio; note: potency is the fitted concentration of half-maximal effect)
# How it was run: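 GR-bla HeLa cells carrying a GRE-driven beta-lactamase reporter received compound after 4 h plating, then dexamethasone (5 nM final). After 18 h at 37C, the FRET substrate was loaded for 2 h at room temperature and fluorescence read.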
# [17] = target: Androgen receptor (Homo sapiens) (UniProt P10275); experiment: qHTS assay to identify small molecule antagonists of the androgen receptor (AR) signaling pathway (AID 743035; active = well fitted inhibition curve with a large enough effect in the signal ratio in the repeat runs, not every such curve was filed as active; the % refers to the signal ratio)
# How it was run: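 HEK293 cells stably carrying UAS-beta-lactamase reporter, 2,000/well, given compounds plus R1881 agonist and incubated 16 h at 37C. LiveBLAzer B/G FRET substrate then added for 2 h at room temperature before fluorescence reading.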
# [18] = target: Androgen receptor (Homo sapiens) (UniProt P10275); experiment: qHTS assay to identify small molecule agonists of the androgen receptor (AR) signaling pathway (AID 743036; active = well fitted activation curve with a large enough effect in the signal ratio in the repeat runs, with a control signal flat, not every such curve was filed as active; the % refers to the signal ratio)
# How it was run: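 Activation was read as beta-lactamase FRET signal from LiveBLAzer B/G substrate, added for 2 h at room temperature. Before that, GeneBLAzer AR-UAS-bla GripTite (HEK293) cells had 16 h compound exposure at 37C.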
# [19] = target: Androgen receptor (Homo sapiens) (UniProt P10275); experiment: qHTS assay to identify small molecule agonists of the androgen receptor (AR) signaling pathway using the MDA cell line (AID 743040; note: nearly all actives have a fitted effect of over 20% in size); details: MDA-kb2 AR-luc cells, MMTV luciferase, 16 h; activity change: at 70.3 µM (top of the series), stronger effect = higher value
# How it was run: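 Human breast carcinoma MDA-kb2 reporter cells (MMTV-luc, AR/GR elements) were treated for 16 h at 37C in 0% CO2 following a 5 h settling period. Signal was quantified by ONE-Glo luminescence.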
# [20] = target: Androgen receptor (Homo sapiens) (UniProt P10275); experiment: qHTS assay to identify small molecule antagonists of the androgen receptor (AR) signaling pathway using the MDA cell line (AID 743042; note: nearly all actives have a fitted effect of over 55% in size)
# How it was run: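 MDA-kb2 breast carcinoma cells carrying MMTV-luciferase (AR/GR responsive) were co-treated with compounds and the agonist R1881 for 16 h at 37C. Inhibition read as ONE-Glo luminescence; CellTiter-Fluor fluorescence measured in parallel for cytotoxicity.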
# Chain of Androgen receptor (Homo sapiens) (P10275 whole entry, looked up): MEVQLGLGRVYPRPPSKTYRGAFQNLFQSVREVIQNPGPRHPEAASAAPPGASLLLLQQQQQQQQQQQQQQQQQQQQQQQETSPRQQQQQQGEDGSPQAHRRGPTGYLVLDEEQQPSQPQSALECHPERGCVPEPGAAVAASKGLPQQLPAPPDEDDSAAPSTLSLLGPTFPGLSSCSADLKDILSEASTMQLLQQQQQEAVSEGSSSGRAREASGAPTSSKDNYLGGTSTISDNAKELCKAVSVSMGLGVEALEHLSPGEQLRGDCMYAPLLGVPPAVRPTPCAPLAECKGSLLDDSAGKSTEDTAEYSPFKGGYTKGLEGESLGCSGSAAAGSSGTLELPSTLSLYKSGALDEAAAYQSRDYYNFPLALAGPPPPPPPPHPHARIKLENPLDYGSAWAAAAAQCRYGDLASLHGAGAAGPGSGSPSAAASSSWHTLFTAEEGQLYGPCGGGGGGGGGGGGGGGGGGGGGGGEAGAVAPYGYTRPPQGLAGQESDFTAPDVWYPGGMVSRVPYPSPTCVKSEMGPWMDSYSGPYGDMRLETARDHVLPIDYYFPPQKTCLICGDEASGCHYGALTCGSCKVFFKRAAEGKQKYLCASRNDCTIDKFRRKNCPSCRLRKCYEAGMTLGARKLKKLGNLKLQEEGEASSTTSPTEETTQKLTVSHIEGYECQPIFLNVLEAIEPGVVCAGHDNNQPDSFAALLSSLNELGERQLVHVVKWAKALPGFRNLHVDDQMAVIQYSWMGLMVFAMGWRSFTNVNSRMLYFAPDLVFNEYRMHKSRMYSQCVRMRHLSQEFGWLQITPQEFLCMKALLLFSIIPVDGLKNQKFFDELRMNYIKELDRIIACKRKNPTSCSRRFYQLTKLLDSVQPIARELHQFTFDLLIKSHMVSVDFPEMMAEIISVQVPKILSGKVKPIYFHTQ
# Chain of Glucocorticoid receptor (Homo sapiens) (P04150 whole entry, looked up): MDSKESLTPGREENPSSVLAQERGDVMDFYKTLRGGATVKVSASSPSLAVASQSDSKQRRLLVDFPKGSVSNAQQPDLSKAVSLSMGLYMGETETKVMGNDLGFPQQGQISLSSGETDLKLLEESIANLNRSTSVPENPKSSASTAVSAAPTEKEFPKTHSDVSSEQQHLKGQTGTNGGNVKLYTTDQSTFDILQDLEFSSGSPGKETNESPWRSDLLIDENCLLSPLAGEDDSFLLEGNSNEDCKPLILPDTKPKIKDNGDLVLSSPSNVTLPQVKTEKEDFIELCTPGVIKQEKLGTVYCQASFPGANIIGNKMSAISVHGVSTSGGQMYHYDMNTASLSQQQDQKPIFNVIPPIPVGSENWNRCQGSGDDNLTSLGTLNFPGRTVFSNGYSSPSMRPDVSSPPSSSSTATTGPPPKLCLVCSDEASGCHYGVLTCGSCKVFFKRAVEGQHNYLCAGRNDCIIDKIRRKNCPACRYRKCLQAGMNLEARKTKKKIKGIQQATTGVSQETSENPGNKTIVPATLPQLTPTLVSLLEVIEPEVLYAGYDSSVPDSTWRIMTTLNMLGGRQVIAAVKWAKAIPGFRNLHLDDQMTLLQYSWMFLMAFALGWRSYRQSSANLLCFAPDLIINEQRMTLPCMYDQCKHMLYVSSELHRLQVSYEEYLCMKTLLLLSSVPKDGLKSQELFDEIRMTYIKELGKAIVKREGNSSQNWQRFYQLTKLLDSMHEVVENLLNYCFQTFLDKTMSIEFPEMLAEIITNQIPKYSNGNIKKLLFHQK
SMILES,outcome [1],outcome [2],outcome [3],outcome [4],outcome [5],outcome [6],outcome [7],outcome [8],Potency [9],Potency [10],Potency [11],Potency [12],Potency [13],Potency [14],Potency [15],Potency [16],Potency [17],Potency [18],Potency [19],Potency [20]
C1CCNCC1,inactive,inactive,inactive,inactive,inactive,inactive,inactive,inactive,inactive,inactive,inactive,inactive,inactive,inactive,,,,,,
CN1C[C@H](C(=O)N[C@]2(C)O[C@@]3(O)[C@@H]4CCCN4C(=O)[C@H](Cc4ccccc4)N3C2=O)C=C2c3cccc4[nH]cc(c34)C[C@H]21,inactive,inactive,inactive,inactive,inactive,inactive,inactive,inactive,inactive,21.1 µM (active) and 48.8 µM (active) and 22.6 µM (active),23.7 µM (active) and 27.4 µM (active) and 18 µM (active),9.44 µM (active) and 13.7 µM (active) and 10.1 µM (active),inactive,inactive,inactive,,,,,
O=[N+]([O-])/C=C/c1ccccc1,inactive,inactive,inactive,inactive,inactive,inactive,inactive,inactive,,,,,,inactive,,15.7 µM (active) and 17.4 µM (active),,,,
CC(C)C1(C)N=C(c2ncccc2C(=O)O)NC1=O (centres undefined),inactive,inactive,inactive,inactive,inactive,inactive,inactive,inactive,,,,,inactive,inactive,inactive,inactive,,,,
Cc1ncc(C[n+]2csc(CCO)c2C)c(N)n1,inactive,inactive,inactive,inactive,inactive,inactive,inactive,inactive,inactive,inactive,inactive,inactive,inactive,inactive,,,,,,
CC(Cl)C(=O)O (centres undefined),inactive,inactive,inactive,inactive,inactive,inactive,inactive,inactive,inactive,inactive,inactive,,inactive,inactive,,,inactive,inactive,inactive,inactive
O=S(=O)(Cl)Cl,inactive,inactive,inactive,inactive,inactive,inactive,inactive,inactive,,inactive,inactive,,inactive,inactive,inactive,,,,,
Cc1ccc(N)c(C)c1,inactive,inactive,inactive,inactive,inactive,inactive,inactive,inactive,inactive,inactive,inactive,inactive,inactive,inactive,inactive,,,,,
CCCN(CCC)C(=O)Cc1c(-c2ccc(Cl)cc2)nc2ccc(Cl)cn12,inactive,inactive,inactive,inactive,inactive,inactive,inactive,inactive,,,inactive,inactive,inactive,inactive,,,,,,
CCc1ccccc1N,inactive,inactive,inactive,inactive,inactive,inactive,inactive,inactive,inactive,inactive,inactive,inactive,inactive,inactive,inactive,,,,,
C[C@@H]1C[C@@H]([C@H](O)CC2CC(=O)NC(=O)C2)C(=O)[C@@H](C)C1,inactive,inactive,inactive,inactive,inactive,inactive,inactive,inactive,inactive,59.6 nM (active) and 108 nM (active),119 nM (active) and 60.8 nM (active),133 nM (active) and 121 nM (active),379 nM (active) and 97.2 nM (active),inactive,,,,,,
C=CC(=O)NC(C)(C)CC(C)=O,inactive,inactive,inactive,inactive,inactive,inactive,inactive,inactive,inactive,inactive,54.5 µM (active),,inactive,inactive,inactive,,,,,
CCOC(=O)NC(O)C(Cl)(Cl)Cl (centres undefined),inactive,inactive,inactive,inactive,inactive,inactive,inactive,inactive,inactive,inactive,inactive,,inactive,inactive,,,,,,
O=C1NC(=O)C(=O)C(=O)N1,inactive,inactive,inactive,inactive,inactive,inactive,inactive,inactive,inactive,inactive,inactive,,inactive,inactive,inactive,,,,,
CCOP(=S)(OCC)SCSc1cc(Cl)ccc1Cl,inactive,inactive,inactive,inactive,inactive,inactive,inactive,inactive,inactive,inactive,inactive,inactive,inactive,inactive,inactive,,,,,
Clc1ccc(Cl)c(Cl)c1,inactive,inactive,inactive,inactive,inactive,inactive,inactive,inactive,inactive,inactive,inactive,,inactive,inactive,,,,,,
CON(C)C(=O)Nc1ccc(Cl)cc1,inactive,inactive,inactive,inactive,inactive,inactive,inactive,inactive,inactive,inactive,inactive,inactive,inactive,inactive,inactive,,,,,
CNC(=O)Oc1cccc(N=CN(C)C)c1,inactive,inactive,inactive,inactive,inactive,inactive,inactive,inactive,,54.5 µM (active),54.5 µM (active),,inactive,,,,,,,
CC(C)(C)NCC(O)c1cc(Cl)c(N)c(C(F)(F)F)c1 (centres undefined),inactive,inactive,inactive,inactive,inactive,inactive,inactive,inactive,,inactive,,inactive,inactive,inactive,inactive,inactive,inactive,inactive,inactive,inactive
